Data from PubChem BioAssay (Tox21).
Results filed as inconclusive are left out. Values without a mark were called inactive. Active and inactive are the calls of the source. The call rests on the fitted dose curve; in most records, active means well fitted activation curve with a large enough effect in the signal ratio in the repeat runs (not every such curve was filed as active); inconclusive means weak or mixed curves, or effect the other way; inactive means no such curve, though single readings can be large or run the other way; the % refers to the signal ratio.

target: Glucocorticoid receptor (Homo sapiens) (UniProt P04150); assay: qHTS assay to identify small molecule agonists of the glucocorticoid receptor (GR) signaling pathway (AID 720691); details: GR-bla HeLa, beta-lactamase reporter ratio, 18 h; series mostly up to 62.4 µM; activation: at the top concentration
Text: U.S. Tox21 Program National Center for Advancing Translational Sciences [NCATS] NIH Chemical Genomics Center [NCGC] U.S. Environmental Protection Agency [EPA] National Institutes of Environmental Health Sciences [NIEHS] National Toxicology Program [NTP] U.S. Food and Drug Administration [FDA] Tox21 Assay Overview: The Glucocorticoid receptor (GR) is one of the members of the nuclear receptor family of ligand-dependent transcription factors. GR plays a critical role in carbohydrate, protein and lipid metabolisms and programmed cell death. CellSensor GR-bla HeLa cell line (Invitrogen) contains a beta-lactamase reporter gene under the control of the glucocorticoid response element stably integrated into HeLa cells, a cervical cancer cell line that expresses glucocorticoid receptor. The activation of the reporter gene under culture conditions can be detected by fluorescence intensity. This cell line has been used to screen the Tox21 10K compound library and to identify the compounds that activate the GR signaling.
Tox21 Assay Protocol Summary: The GR-bla HeLa cells were dispensed at 1500 cells/6 ul/well in 1536-well black wall/clear bottom plates using a Multidrop Combi (ThermoFisher Scientific, Waltham, MA) dispenser. After the assay plates were incubated at a 37 C/5% CO2 incubator for 4 hours, 23 nL of compounds dissolved in DMSO, positive controls or DMSO only was transferred to the assay plate by a pintool station (Kalypsys, San Diego, CA). The plates were incubated at 37 C for 18 hours. After 1 uL of LiveBLAzerTM B/G FRET substrate was added using a Flying Reagent Dispenser (Aurora Discovery, San Diego, CA), the plates were incubated at room temperature for 2 hours, and fluorescence intensity was measured by an Envision plate reader (PerkinElmer, Shelton, CT).
On the % scale 0 is the no-effect control and ±100 the full control effect.

Sequence of Glucocorticoid receptor (Homo sapiens) (P04150 whole entry, looked up): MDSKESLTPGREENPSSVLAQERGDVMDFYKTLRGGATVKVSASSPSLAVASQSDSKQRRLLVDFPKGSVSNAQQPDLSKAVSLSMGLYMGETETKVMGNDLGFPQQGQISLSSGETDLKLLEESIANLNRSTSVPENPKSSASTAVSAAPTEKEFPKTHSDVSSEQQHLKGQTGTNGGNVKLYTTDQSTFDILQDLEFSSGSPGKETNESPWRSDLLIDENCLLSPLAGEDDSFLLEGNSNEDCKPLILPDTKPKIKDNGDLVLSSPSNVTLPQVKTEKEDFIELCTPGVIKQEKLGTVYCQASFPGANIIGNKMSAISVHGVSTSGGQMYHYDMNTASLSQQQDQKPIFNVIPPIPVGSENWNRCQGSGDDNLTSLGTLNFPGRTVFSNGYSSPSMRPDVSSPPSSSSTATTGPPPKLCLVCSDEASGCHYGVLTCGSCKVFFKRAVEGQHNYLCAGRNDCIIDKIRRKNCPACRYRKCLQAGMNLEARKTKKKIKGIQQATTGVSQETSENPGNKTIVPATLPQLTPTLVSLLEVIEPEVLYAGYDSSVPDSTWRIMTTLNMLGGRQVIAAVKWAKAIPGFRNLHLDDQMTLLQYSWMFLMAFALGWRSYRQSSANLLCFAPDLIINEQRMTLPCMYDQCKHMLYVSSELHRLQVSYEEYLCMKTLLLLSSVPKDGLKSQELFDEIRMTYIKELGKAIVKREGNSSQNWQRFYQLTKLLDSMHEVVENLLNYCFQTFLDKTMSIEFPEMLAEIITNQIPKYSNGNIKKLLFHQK

SMILES	activation	Potency
C[N+]12CCC(CC1)C(OC(=O)C(O)(c1ccccc1)c1ccccc1)C2 (stereo not given)	0.141% [at 29.2 µM]	
CN(C)CCCN(C)CCCN(C)C	-1.76%	
Cc1c(N)c(=O)n(-c2ccccc2)n1C	-0.311% [at 29.2 µM]	
O=C1CCCCCCCCCCCCCCO1	0.733%	
CC1(C)OC[C@@H](COC(=O)CCc2ccc(OC[C@@H](O)CNCCNC(=O)N3CCOCC3)cc2)O1		inactive
CC(=O)N1C[C@H](O)C[C@H]1C(=O)O	0.374%	
CC1CCC(CO)CC1 (stereo not given)	3.75% [at 79.2 µM]	
CCC(C)(CN(C)C)OC(=O)c1ccccc1 (stereo not given)	0.27% [at 29.2 µM]	
CCO[Si](OCC)(OCC)c1ccccc1	4.75%	
CC1=NS(=O)(=O)c2cc(Cl)ccc2N1	-2.74%	
NC(CCC(=O)O)C(=O)O (stereo not given)	4.08%	
CC(C)(N)C#N	-0.299% [at 79.2 µM]	
Nc1ccn([C@@H]2O[C@H](CO)[C@@H](O)C2(F)F)c(=O)n1	0.887%	
CC1(C)[C@@H]2CC[C@@]1(C)[C@H](O)C2	1.32%	
Nc1ccn([C@@H]2O[C@H](CO)[C@@H](O)C2O)c(=O)n1 (stereo not given in full)		inactive
CCCO[Si](OCCC)(OCCC)OCCC	1.21%	
Nc1ccccn1	-0.547%	
CO/N=C(\C(=O)N[C@@H]1C(=O)N2C(C(=O)O)=C(CSc3nc(=O)c(O)nn3C)CS[C@H]12)c1csc(N)n1	0.451%	
COC(=O)C1=C(C)NC(C)=C(C(=O)OC(C)C)C1c1cccc2nonc12 (stereo not given)	-2.79% [at 29.2 µM]	
Cc1ccccc1N=C(N)N=C(N)N	5.16%	

SMILES	activation	Potency
CCOC(=O)COC(=O)c1ccccc1C(=O)OCC	-2.32%	
CC(COc1ccccc1)NN (stereo not given)	-0.0876%	
CCOC(=O)CCC(=O)OCC	0.254%	
Cc1cc(C)c(N=Nc2c(O)c(S(=O)(=O)O)cc3cc(S(=O)(=O)O)ccc23)cc1C	-1.47% [at 6.9 µM]	
O=C(O)CCSCCC(=O)O	1.47%	
CC(CO)(CO)[N+](=O)[O-]	-2.58%	
CN(C)[C@@H]1C(=O)C(C(=O)NCN2CCCC2)=C(O)[C@@]2(O)C(=O)C3=C(O)c4c(O)cccc4[C@@](C)(O)C3C[C@@H]12 (stereo not given in full)		inactive
CCCC(C)C(=O)OCC (stereo not given)	0.365%	
CC(C)CC(C)(N)C#N (stereo not given)	3.08% [at 79.2 µM]	
O=C(CO)[C@@H](O)[C@H](O)[C@H](O)CO		inactive
Nc1ccn([C@@H]2O[C@H](CO)[C@@H](O)[C@@H]2O)c(=O)n1	-4.11%	
Cc1ccc(C(=O)Nc2ccc(S(=O)(=O)O)c3cc(S(=O)(=O)O)cc(S(=O)(=O)O)c23)cc1NC(=O)c1cccc(NC(=O)Nc2cccc(C(=O)Nc3cc(C(=O)Nc4ccc(S(=O)(=O)O)c5cc(S(=O)(=O)O)cc(S(=O)(=O)O)c45)ccc3C)c2)c1	-4.38%	
Cc1ncc(COP(=O)(O)O)c(C=O)c1O	-0.376%	
C=CCOCC(O)CO (stereo not given)	-1.48%	
CO[Si](C)(OC)c1ccccc1	4.22%	
COc1c(N2CCNC(C)C2)c(F)cc2c(=O)c(C(=O)O)cn(C3CC3)c12 (stereo not given)	-0.347%	
N[C@@H](CCC(=O)O)C(=O)O		inactive
CC(C)C(=O)OC(=O)C(C)C	-0.502%	
CCCCOC(=O)CCC(C)=O	3.01%	
CC[N+](CC)(CC)CCOc1cccc(OCC[N+](CC)(CC)CC)c1OCC[N+](CC)(CC)CC	2.72%	
